ssDAF12 agonist = S. stercoralis DAF-12 activation, primary screen | HEK293 ssDAF-12/GRIP1 lit1-tk-luc reporter, luminescence; % of 3 µM dafachronic acid response | activation, % at 6.8 µM | 370,000 tested, 1% active;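 active = activation above the mean over all tested compounds plus 3 SD, cut at about 0.9% in these data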;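 note: 0% = DMSO-only wells and 100% = 3 µM delta7-dafachronic acid wells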
DAX1 inh-1 = inhibitors of human orphan nuclear receptor DAX1 (NR0B1); inhibition, % at 6.75 µM; 340,000 tested, 0.99% active; P51843; HEK293 Gal4-DAX1 luciferase reporter, luminescence;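 active = inhibition above the mean over all tested compounds plus 3 SD, cut at about 4.2% in these data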;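 note: 0% = DAX1-transfected cells with DMSO and 100% = empty-vector control cells with DMSO; inhibition shows as a rise in luminescence from relieved DAX1 repression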
Target sequence (P51843 207-470 limits assumed): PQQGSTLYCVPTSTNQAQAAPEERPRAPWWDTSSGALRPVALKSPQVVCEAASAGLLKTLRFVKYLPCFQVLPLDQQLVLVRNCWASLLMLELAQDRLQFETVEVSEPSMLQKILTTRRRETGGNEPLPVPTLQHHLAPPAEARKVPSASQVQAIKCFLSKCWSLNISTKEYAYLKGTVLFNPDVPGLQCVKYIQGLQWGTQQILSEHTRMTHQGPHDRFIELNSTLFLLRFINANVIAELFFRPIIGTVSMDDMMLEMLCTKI
hgDAF12 agonist = agonists of H. glycines DAF-12 nuclear receptor | HEK293 GAL4-hgDAF12 UAS-luciferase reporter, agonist luminescence; normalized to butyrate control | activation, % at 6.8 µM | 370,000 tested, 1.8% active | AID 687014;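 active = activation above a cutoff set at the mean of all screened compounds plus 3 SD, cut at about 10% in these data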;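 note: 0% = DMSO wells and 100% = sodium butyrate wells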
DAX1 inh-2 = inhibitors of DAX1 repression of SF-1 activated StAR promoter; inhibition, % at 6.8 µM; AID 652010; 370,000 tested, 1.1% active; HEK293T StAR-luciferase reporter, SF-1/DAX-1 repression relief;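 active = inhibition above the mean over all tested compounds plus 3 SD, cut at about 3.6% in these data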;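 note: 0% = DAX-1 cells with DMSO and 100% = cells lacking DAX-1 with DMSO; higher inhibition means more luminescence from relief of DAX-1 repression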
hcDAF-12 act = H. contortus DAF-12 activation, primary screen; 370,000 tested, 1.4% active; HEK293 hcDAF-12 lit1-tk-luc reporter, luminescence; 0% DMSO, 100% Δ7-dafachronic acid; AID 652067; activation, % at 6.8 µM;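 active = activation above the mean of all tested compounds plus 3 SD, cut at about 5.5% in these data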;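 note: 100% = response to 3 µM Δ7-dafachronic acid high control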
Starred values were filed as active, the others as inactive; · = no result given. Shown are actives, neighbours in structure and some others; about 4.1% of the full set was active somewhere.

SMILES	ssDAF12 agonist	DAX1 inh-1	hgDAF12 agonist	DAX1 inh-2	hcDAF-12 act
COc1ccc(C(=O)Nc2ccc3ccccc3c2)cc1	1	-6	10	3	5.8*
COC(=O)[C@]12C[C@H](CC(=O)NCc3cccc4ccccc34)C(=O)N(Cc3ccc4c(c3)OCO4)C1=C[C@H](C(C)(C)C)O[C@@H]2C	-1	·	0	0	1
Cc1ccc(NC(=O)N2CCN(Cc3ccc4c(c3)OCO4)CC2)cc1	-1	-1	-2	1	0
CC(NC(=O)Cc1ccccc1F)c1ccc(F)cc1 (stereo not drawn)	0	4.8*	-1	1	-2
Cc1nc(N)nc(COc2ccccc2)n1	-1	8.4*	7	1	4
COc1ccc(OCc2cc(C(=O)N3CCCN(C(C)=O)CC3)no2)c(Cl)c1	-1	0	2	0	1
C/[N+]([O-])=C/c1c(OCc2ccc(Cl)cc2Cl)ccc2ccccc12	0	0	5	0	6.0*
Cc1ccc(NC(=O)c2ccc3c(=O)n4c(nc3c2)CCCCC4)nc1	-1	0	2	1	5
Oc1ccc(/C=N/Nc2ncnc3c2ncn3Cc2ccccc2)cc1O	1.3*	0	1	0	-2
COc1cccc(CC(=O)Nc2ccccc2N2CCCC2)c1	-1	0	1	1	-2
O=C(c1ccncc1)N1CCC(Oc2cccnc2)CC1	-1	·	-2	1	-2
CCCC1CCC2(CC1)CCC2OC(=O)Nc1c(OC)cccc1OC (stereo not drawn)	-1	·	2	·	0
O=c1oc2ccc(Cl)cc2nc1/C=C(\O)c1cccs1	0	3	3	2	5.6*
Nc1cc(N)nc(SCCOc2ccccc2F)n1	0	1	11*	0	2
Cc1cccc(NC(=O)CSc2ccc3nnc(-c4cccnc4)n3n2)c1	-1	0	1	0	0
COc1ccc(CCNC(=O)c2cc([C@@H](NC(=O)OC(C)(C)C)C(C)C)sc2N)cc1OC	-1	·	1	-1	-1
O=[N+]([O-])c1ccc(/C=N/NC(=S)Nc2ccccc2F)o1	-1	2	2	-2	1
Cc1cccc(NC(=O)Nc2c(-c3ccc(C(F)(F)F)cc3)nc3ncccn23)c1	-1	·	2	0	0
Cc1ccc(NC(=O)CSc2ncc3ccccn23)cc1C	-1	1	5	1	-1
CN(C)N=Nc1ccc(-c2cn(Cc3ccccc3)cn2)cc1	1.0*	2	10	1	2
CCCCCCNC(=O)c1ncn[nH]1	-1	5.0*	0	0	0
O=C1CCCc2nc3c(cc21)C(O)Oc1c-3ccc2ccccc12 (stereo not drawn)	-1	1	12*	2	2
OCc1ccccc1O[C@@H]1O[C@H](CO)[C@@H](O)[C@H](O)[C@H]1O	-1	3	0	1	-2
CC(=O)c1sc(NC(=O)c2ccccc2)nc1-c1ccccc1	1	4.8*	12*	3	2
CCOC(=O)[C@@]12CN(C(=O)OC(C)(C)C)CC=C1N(Cc1ccc(OC)cc1)C(=O)[C@H]2CC(=O)NCC12CC3CC(CC(C3)C1)C2	-2	·	2	-1	-3
SMILES	ssDAF12 agonist	DAX1 inh-1	hgDAF12 agonist	DAX1 inh-2	hcDAF-12 act
Cc1ccccc1CN1CCCCC(NC(=O)c2ccc(Br)cc2)C1=O (stereo not drawn)	-2	·	-2	-4	-6
c1ccc(Nc2ccnc(Nc3ccccc3)n2)cc1	0	2	11*	1	2
NC(=O)c1c(N)[nH]c(C(=O)c2ccccc2)c1-c1ccccc1	-1	·	-1	0	0
Fc1ccc(NC(=S)N2CCc3ccccc3C2)c(F)c1	0	5.6*	1	1	3
COC(=O)c1ccc2nc(C3CCCCC3)c(Cc3ccc(C)cc3)n2c1	1.0*	·	5	1	3
C=CCC1(CC=C)CCCN1C(=O)C1CCC(=O)N(CCc2ccc(OC)cc2)C1 (stereo not drawn)	-1	2	13*	2	4
CC(C)(C)c1ccc(OCc2ccc(C(=O)NN)o2)cc1	0	2	8	1	2
Cc1csc(C(=O)O)c1NC(=O)c1cccc([N+](=O)[O-])c1	-1	·	1	0	0
CC1CC(C)CN(C(=O)c2cn(C)c3ccc(S(=O)(=O)N(C)C)cc3c2=O)C1 (stereo not drawn)	0	4.5*	-1	-1	0
Cc1cccc(OCC(=O)N/N=C/c2ccc3c(c2)OCO3)c1	1.2*	-1	1	0	0
O=C(c1ccc([N+](=O)[O-])cc1)N1CCCC1	-1	0	1	-1	-1
Cc1ccc2ccc3ccc(C)nc3c2n1	-1	-3	-3	-6	-3
CC(/C=N/NC(=O)CSc1nnc(SCc2ccc(C)cc2)s1)=C\c1ccco1	-1	·	1	0	-2
O=[N+]([O-])c1ccc(N/N=C/c2ccccc2)c(F)c1	-1	1	12*	0	1
COc1cccc(/C=C2\SC(=S)N(N3C(=O)CCCC3=O)C2=O)c1	-1	5.7*	0	0	-1
CSc1ccccc1OCc1cc(C(=O)NCc2cccc(C)n2)no1	-1	2	11*	3	4
COc1ccc(NC(=O)C/C(C)=N/NC(=O)c2ccccn2)c(OC)c1	0	1	12*	3	4
O=C(O)c1ccc(-n2ncc3c2/C(=C/c2cccc([N+](=O)[O-])c2)CC3)cc1	0.9*	0	0	0	4
O=C(Nc1ccc(F)cc1F)C1(c2cccs2)CCOCC1	0	4.5*	0	-1	-1
Fc1ccc(Nc2nc(N3CCOCC3)nc(N3CCOCC3)n2)cc1	-1	1	0	0	-2
CCSc1nc2c(c(=O)[nH]1)C(c1cccs1)C(C(=O)OC)=C(C)N2 (stereo not drawn)	-1	0	-4	0	1
O=C(Nc1cccc([N+](=O)[O-])c1)Nc1cccc([N+](=O)[O-])c1	-2	0	0	-1	-2
Cn1nccc1-c1ccc(C(=O)NCc2ccco2)c2occc12	0	·	13*	3	1
COC(=O)c1ccc(CSc2nnnn2C)o1	-1	0	2	0	-1
CCCCNC(=O)C[C@@H]1C[C@]2(C(=O)OCC)CCC3=C2N(CCC3)C1=O	-1	·	1	0	0
Cc1cc(C)c(NC(=O)COc2nncc3ccccc23)c(C)c1	1.6*	0	-2	0	1
CC1=CCC[C@@H]2[C@]3(CC/C(=C/CO)CO)CO[C@@]2(C1)[C@@H](O)C[C@H]3C	-1	·	4	1	4
Cc1cnc(NC(=O)CC2CCCC2)s1	-1	4	11*	3	3

Screening data from PubChem BioAssay.
